{
  "source": "the supplement of paper PMC5662767",
  "system": "Drosophila S2 cl14 SmoIP sensor cells",
  "test": "normalized SmoIP GFP fluorescence (untreated unstimulated = 0%, untreated Hh-stimulated = 100%); higher = more Smo activation sensor fluorescence",
  "conditions": "compound concentration: 2 uM, 24 h",
  "key": {"[1]": {"conditions": "stimulation: Hh conditioned medium (+Hh)"}, "[2]": {"conditions": "stimulation: mock conditioned medium (-Hh)"}},
  "data": [
    {"molecule": "CC[C@H](CO)Nc1nc(NCc2ccccc2)c2ncn(C(C)C)c2n1", "note": "[Roscovitine]", "values": [
      {"measurement": "normalized SmoIP GFP fluorescence", "setting": "[1]", "result": 121, "unit": "%"},
      {"measurement": "normalized SmoIP GFP fluorescence", "setting": "[2]", "result": 5.12, "unit": "%"}
    ]},
    {"molecule": "CC1(C)CNc2cc(NC(=O)c3cccnc3NCc3ccncc3)ccc21", "note": "[Motesanib-Diphosphate]", "values": [
      {"measurement": "normalized SmoIP GFP fluorescence", "setting": "[1]", "result": 136, "unit": "%"},
      {"measurement": "normalized SmoIP GFP fluorescence", "setting": "[2]", "result": 43.3, "unit": "%"}
    ]},
    {"molecule": "CCNC(=O)c1[nH]nc(-c2cc(Cl)c(O)cc2O)c1-c1ccc(OC)cc1", "values": [
      {"measurement": "normalized SmoIP GFP fluorescence", "setting": "[1]", "result": 188, "unit": "%"},
      {"measurement": "normalized SmoIP GFP fluorescence", "setting": "[2]", "result": 23.1, "unit": "%"}
    ]},
    {"molecule": "Cc1ccc(Nc2nccc(N(C)c3ccc4c(C)n(C)nc4c3)n2)cc1S(N)(=O)=O", "note": "[pazopanib]", "values": [
      {"measurement": "normalized SmoIP GFP fluorescence", "setting": "[1]", "result": 107, "unit": "%"},
      {"measurement": "normalized SmoIP GFP fluorescence", "setting": "[2]", "result": 1.95, "unit": "%"}
    ]},
    {"molecule": "O=C(CCCS)NC1CCN(C(=O)COc2ccc(Cl)cc2Cl)CC1", "note": "[k-ras-g12c-inhibitor-6]", "values": [
      {"measurement": "normalized SmoIP GFP fluorescence", "setting": "[1]", "result": 113, "unit": "%"},
      {"measurement": "normalized SmoIP GFP fluorescence", "setting": "[2]", "result": -2.82, "unit": "%"}
    ]},
    {"molecule": "CC(C(O)c1ccc(O)cc1)N1CCC(Cc2ccccc2)CC1", "note": "(stereo not given) [ifenprodil-tartrate]", "values": [
      {"measurement": "normalized SmoIP GFP fluorescence", "setting": "[1]", "result": 103, "unit": "%"},
      {"measurement": "normalized SmoIP GFP fluorescence", "setting": "[2]", "result": -5.15, "unit": "%"}
    ]},
    {"molecule": "CCCCOc1c(C(=O)c2c(F)cc(C)cc2F)c[nH]c2nncc1-2", "values": [
      {"measurement": "normalized SmoIP GFP fluorescence", "setting": "[1]", "result": 138, "unit": "%"},
      {"measurement": "normalized SmoIP GFP fluorescence", "setting": "[2]", "result": -11.7, "unit": "%"}
    ]},
    {"molecule": "CNC(=O)Nc1ccc(-c2nc(N3CC4CCC(C3)O4)c3cnn(C4CCC5(CC4)OCCO5)c3n2)cc1", "values": [
      {"measurement": "normalized SmoIP GFP fluorescence", "setting": "[1]", "result": 41.3, "unit": "%"},
      {"measurement": "normalized SmoIP GFP fluorescence", "setting": "[2]", "result": -8.33, "unit": "%"}
    ]},
    {"molecule": "CN1C2CCC1CC(OC(=O)C(O)c1ccccc1)C2", "note": "(stereo not given) [homatropine-bromide]", "values": [
      {"measurement": "normalized SmoIP GFP fluorescence", "setting": "[1]", "result": 102, "unit": "%"},
      {"measurement": "normalized SmoIP GFP fluorescence", "setting": "[2]", "result": -4.81, "unit": "%"}
    ]},
    {"molecule": "COc1cc2ncnc(Nc3ccc(O)c(Br)c3)c2cc1OC", "values": [
      {"measurement": "normalized SmoIP GFP fluorescence", "setting": "[1]", "result": 112, "unit": "%"},
      {"measurement": "normalized SmoIP GFP fluorescence", "setting": "[2]", "result": -2.31, "unit": "%"}
    ]},
    {"molecule": "O=c1sn(-c2cccc3ccccc23)c(=O)n1Cc1ccccc1", "note": "[tideglusib]", "values": [
      {"measurement": "normalized SmoIP GFP fluorescence", "setting": "[1]", "result": 101, "unit": "%"},
      {"measurement": "normalized SmoIP GFP fluorescence", "setting": "[2]", "result": -0.264, "unit": "%"}
    ]},
    {"molecule": "CC1CCc2cc(F)cc3c(=O)c(C(=O)O)cn1c23", "note": "(stereo not given) [flumequine]", "values": [
      {"measurement": "normalized SmoIP GFP fluorescence", "setting": "[1]", "result": 106, "unit": "%"},
      {"measurement": "normalized SmoIP GFP fluorescence", "setting": "[2]", "result": -3.79, "unit": "%"}
    ]},
    {"molecule": "COc1ccc(CCc2nc3cc(-c4c(C)noc4C)ccc3n2C[C@H](C)N2CCOCC2)cc1Cl", "values": [
      {"measurement": "normalized SmoIP GFP fluorescence", "setting": "[1]", "result": 144, "unit": "%"},
      {"measurement": "normalized SmoIP GFP fluorescence", "setting": "[2]", "result": 2.75, "unit": "%"}
    ]},
    {"molecule": "Oc1ccc(-c2nc(-c3ccc(F)cc3)c(-c3ccncc3)[nH]2)cc1", "values": [
      {"measurement": "normalized SmoIP GFP fluorescence", "setting": "[1]", "result": 99.3, "unit": "%"},
      {"measurement": "normalized SmoIP GFP fluorescence", "setting": "[2]", "result": -1.34, "unit": "%"}
    ]},
    {"molecule": "CN(C)CCC[C@@]1(c2ccc(F)cc2)OCc2cc(C#N)ccc21", "note": "[escitalopram-oxalate]", "values": [
      {"measurement": "normalized SmoIP GFP fluorescence", "setting": "[1]", "result": 107, "unit": "%"},
      {"measurement": "normalized SmoIP GFP fluorescence", "setting": "[2]", "result": -1.12, "unit": "%"}
    ]}
  ]
}
